Data from the supplement of paper PMC9477273.

tested on: DRIVER-selected RNA biosensor (aptazyme) pool; experiment: maximum fold change of ribozyme cleavage across biosensor pool versus no-compound control; higher = stronger biosensor response (ligand inhibits cleavage); conditions: 10 µM
Experimental: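 CleaveSeq: a pool of resynthesized hammerhead-ribozyme RNA biosensors (sTRSV scaffold with randomized loops, 1,730 sequences) was T7-transcribed at 37 °C for 15-30 min with a single compound at 10 µM. Cleaved and uncleaved products were counted by NGS, and fold change of cleavage was computed against the DMSO-only condition. The value is the maximum fold change of cleavage over all biosensors in the pool. About 255 compounds were tested individually.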

| SMILES | maximum fold change |
| --- | --- |
| COc1ccc2nc3oc(C(=O)NCCCN4CCC(Cc5ccccc5)CC4)cc3cc2c1 | 5.98 |
| CCOC(=O)c1c(C)c(-c2ccccc2)n(CC(=O)NCCN(C)C)c1C | 2.04 |
| Cn1c(-c2ccc3c(c2)OCO3)cnc1NCc1cc(Br)ccc1F | 3.3 |
| COCCN1C(=O)c2ccccc2C(C(=O)N2CCC(C)CC2)C1c1cn(C)c2ccccc12 (stereo not given) | 4.72 |
| COCCNC(=O)/C(C#N)=C/c1c(Oc2ccccc2Cl)nc2ccccn2c1=O | 2.74 |
| Cc1ccc(CS(=O)Cc2ccc(C(=O)NC(C)C)o2)cc1 (stereo not given) | 1.84 |
| CC(C)CCNC(=O)Cn1c2c(c(-c3ccccc3Cl)cc1=O)CCC2 | 2.06 |
| N#C/C(=Cc1c(Oc2ccc(c(c2)C)Cl)nc2n(c1=O)cccc2)/C(=O)N1CCCCC1 | 2.6 |
| COc1cccc(C(=O)/C=C2/Nc3ncc(Br)cc3NC2=O)c1 | 5.23 |
| CCN1CCN(C(=O)c2cc(C)nn2-c2ccccc2)CC1 | 2.67 |
| O=C1C2CC=C(Cl)CC2C(=O)N1CCO (stereo not given) | 3.4 |
| CC(=O)N1C(=N)S/C(=C/c2cc3ccc(C)cc3nc2O)C1=O | 7.51 |
| Cc1ccc(OCC(=O)N(Cc2ccccc2F)C2CCS(=O)(=O)C2)cc1C (stereo not given) | 2.91 |
| OCCCN/C=C/1C(=O)CC(CC1=O)c1ccc(cc1)OC (stereo not given) | 1.74 |
| O=C(NCc1ccc2c(c1)OCO2)c1cc(-c2ccc(Cl)cc2)n[nH]1 | 3.13 |
| COc1ccc(CN2CCN(Cc3csc(C)c3C)CC2)c(OC)c1OC | 2.47 |
| CCN1CCN(C(=O)c2ccc(Cn3c(SCc4ccccc4F)nc4ccncc43)cc2)CC1 | 2.65 |
| Cc1cc(C)c2c(-n3cccc3)c(C(=O)NCc3ccc4c(c3)OCO4)sc2n1 | 5.23 |
| COc1ccc(S(=O)(=O)N2CCCN(CC(=O)C(C)(C)C)CC2)cc1 | 2.33 |
| N#C/C(=Cc1c(Oc2ccccc2)nc2n(c1=O)cccc2)/c1nc2c(s1)cccc2 | 21 |

| SMILES | maximum fold change |
| --- | --- |
| COCCNCc1c(C(=O)O)c(C)n(Cc2ccccc2F)c1C | 2.4 |
| CCOC(=O)N1CCN(c2cnn(-c3nc4ccccc4s3)c(=O)c2Cl)CC1 | 3.21 |
| CC1CCC(NC(=O)c2cc(C3CC3)n[nH]2)CC1 (stereo not given) | 1.87 |
| N#C/C(=Cc1c(Oc2cccc(c2)C)nc2n(c1=O)cccc2)/c1nc2c([nH]1)cccc2 | 7.83 |
| COc1ccc(C=C2C(=O)c3ccccc3C2=O)cc1O | 4.65 |
| Cc1c(CNC(C)CCc2ccccc2)c(C(=O)O)c(C)n1Cc1cccc(Cl)c1 (stereo not given) | 4.02 |
| O=C1N=c2sc(nn2C(=N)/C/1=Cc1c[nH]c2c1cccc2)N1CCCC1 | 7.4 |
| CCOc1ccc(CCNC2=NS(=O)(=O)C(c3ccc(C)cc3)=C2C)cc1OCC | 3.71 |
| O=C(c1ccc(CS(=O)c2cccc(Cl)c2)o1)N1CCN(C2CCCCC2)CC1 (stereo not given) | 2.71 |
| CCCCNCc1c(C(=O)O)c(C)n(Cc2cc(C)ccc2C)c1C | 2.79 |
| COc1cc(-c2nc3n(n2)C(c2ccncc2)C(C(N)=O)=C(C)N3)cc(OC)c1OC (stereo not given) | 2.35 |
| C=Cc1ccc(Cn2c(C)c(CNCc3ccc(CC)cc3)c(C(=O)O)c2C)cc1 | 3.37 |
| CCOc1ccccc1-n1cc2c(c1-c1cccc(C)c1)c(=O)n(C)c(=O)n2C | 1.83 |
| CC(NC(=O)C1CCC(CNS(=O)(=O)c2ccccc2)CC1)c1ccccc1 (stereo not given) | 2.1 |
| CCOC(=O)/C(=CC=CN1CCOCC1)/C(=O)C | 1.94 |
| CCCCOc1ccc(CNC2=NS(=O)(=O)C(c3ccc(C(C)C)cc3)=C2C)cc1 | 3.52 |
| Cc1nc(N2C(=O)c3oc4ccccc4c(=O)c3C2c2ccc(Cl)cc2)sc1C (stereo not given) | 2.07 |
| CC(C)c1ccc(C2c3c(-c4ccccc4O)n[nH]c3C(=O)N2CCCO)cc1 (stereo not given) | 2.85 |
| CCOCCCNC(=O)/C(C#N)=C/c1c(Oc2ccc(Br)cc2)nc2ccccn2c1=O | 3.31 |
| COc1ccc(-c2nn(C)c3sc(C(=O)N4CCC(C#N)CC4)cc23)cc1OC | 7.42 |
